Source: PubChem (National Center for Advancing Translational Sciences (NCATS))
D2 ag-1: D2 dopamine receptor (human) agonism; P14416; HEK293 T-REx D2 cells, calcium flux agonist mode; activation, % at 2 µM; 340,000 compounds, 0.53% hits; AID 485358;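 active means activation over 3 SD above normal in the single-dose calcium agonist read, cut at about 30% in these data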; further: 0% is about no effect
Target sequence (P14416 whole entry, looked up): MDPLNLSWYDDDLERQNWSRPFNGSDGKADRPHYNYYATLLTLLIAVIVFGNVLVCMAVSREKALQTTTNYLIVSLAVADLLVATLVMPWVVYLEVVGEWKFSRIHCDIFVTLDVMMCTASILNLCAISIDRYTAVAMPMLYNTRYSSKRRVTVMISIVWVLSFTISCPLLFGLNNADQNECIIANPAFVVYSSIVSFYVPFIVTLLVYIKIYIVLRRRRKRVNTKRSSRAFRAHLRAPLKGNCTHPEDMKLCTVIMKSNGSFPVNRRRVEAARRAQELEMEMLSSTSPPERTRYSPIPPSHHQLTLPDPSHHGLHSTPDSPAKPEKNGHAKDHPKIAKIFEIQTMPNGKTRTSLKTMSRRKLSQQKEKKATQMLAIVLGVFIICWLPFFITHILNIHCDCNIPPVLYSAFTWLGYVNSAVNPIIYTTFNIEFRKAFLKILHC
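HEK293 Trex D2 cells, tetracycline-induced, o/n 30 C 5% CO2; no-wash Ca dye, RT 30–90 min; 10-cycle baseline, 23 nl cpd added, kinetic Ca read 180 s; agonist hits = positive Ca response.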
D2 PAM-1: potentiates the human D2 dopamine receptor allosterically | AID 624464 | potentiation, % (no concentration beside the values) | DiscoveRx D2 beta-arrestin cells, luminescence, 90 min; 100% = 57 uM dopamine signal | 360,000 compounds, 0.23% hits | P14416; in the data active means potentiation above about 50%; inconclusive means mostly about 30% to 49%
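PathHunter D2 cells, attached overnight at 37 deg C, received compound in DMSO plus dopamine at EC20 (50 nM final) for 90 min at 37 deg C. Beta-arrestin recruitment was read as luminescence after 1 h with detection reagent at ambient temperature.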
D2 ag-2: human D2 receptor agonism in beta-arrestin assay | P14416 | DiscoveRx PathHunter D2 beta-arrestin, luminescence, 90 min; 100% = 57 uM dopamine signal | activation, % (concentration not given with the values) | 360,000 compounds, 0.084% hits | AID 624465; in the data active means activation above about 40%; inconclusive means between about 15% and that limit
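Agonist mode: compounds alone added to overnight-plated D2 PathHunter cells for 90 min at 37 C, with 57 uM final dopamine (EC100) defining full response. Beta-arrestin recruitment detected by chemiluminescent reagent, read after 1 h at ambient temperature.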
D2 antagonist: antagonizes the human D2 dopamine receptor | P14416 | HEK293 TREx D2 cells, calcium flux, dopamine EC80 | inhibition, % at 10 µM | 340,000 compounds, 2% hits | AID 485344; in the data active means inhibition above about 30%; inactive means below that, where a call was filed; further: 0% is about no effect
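Compounds are added to dye-loaded, induced HEK293 T-REx cells coupled to calcium release via D2; after a 3 min kinetic read an EC80 dopamine stimulus is given and fluorescence is recorded for 3 more min.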
D2 PAM-2: positively modulates the human D2 dopamine receptor allosterically; P14416; HEK293 T-REx D2, calcium flux, EC20 dopamine potentiation; potentiation, % at 10 µM; 340,000 compounds, 0.34% hits; AID 485347;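 active means potentiation over 3 SD above the plate norm, cut at about 30% in these data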; further: 0% is about no effect
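Using a no-wash calcium dye in inducible, force-coupled HEK293 Trex cells expressing D2, we tracked fluorescence each second for 180 s after compound, then for 180 s after EC20 dopamine to detect augmented signalling.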
The depositor's hits bear a star. Rows were chosen to be rich in hits. Some 2.4% of all compounds tested hit in one or more screens of this group.

Screening O=C(N/N=C/c1cccc2ccccc12)c1cc2ccccc2o1 returned D2 ag-1 -1, D2 PAM-1 -21, D2 ag-2 -4, D2 antagonist 52* and D2 PAM-2 -22.
Screening Cc1cc(C)c(/C=C/c2onc(C)c2S(=O)(=O)N2CCC(C(=O)N(C)Cc3ccccc3)CC2)c(C)c1 returned D2 PAM-2 -6.
Cc1ccc(-c2c(C(=O)N/N=C/c3ccsc3)nnn2-c2nonc2N)cc1 was read as D2 ag-1 19, D2 PAM-1 -1, D2 ag-2 -4, D2 antagonist 35* and D2 PAM-2 21.
`COc1ccc(NC(=O)CN2C(=O)C3(SCC(=O)N3c3cccc(OC)c3)c3ccccc32)cc1` (centres undefined) gave D2 ag-1 0.
Screening CC1(Cc2cn(CCC#N)c3ccccc23)OCCO1 returned D2 ag-1 0, D2 PAM-1 -5, D2 ag-2 0, D2 antagonist -3 and D2 PAM-2 -2.
Screening Cc1cc(C=O)c(C)n1-c1ccc(Cl)c(C(=O)O)c1 returned D2 ag-1 -1, D2 PAM-1 9, D2 ag-2 3, D2 antagonist 37* and D2 PAM-2 -13.
Screening COc1cc2c(C(=O)NCCCN3CCN(c4cccc(Cl)c4)CC3)cn(C)c(=O)c2cc1OC returned D2 ag-1 4, D2 PAM-1 -31, D2 ag-2 3, D2 antagonist -7 and D2 PAM-2 -26.
For Cc1ccc2nc(-c3cccnc3SCC(=O)N3c4ccccc4CC3C)[nH]c2c1 (centres undefined) the results were D2 ag-1 0, D2 PAM-1 -5, D2 ag-2 -2, D2 antagonist -5 and D2 PAM-2 -4.
For COc1ccc(NC(=O)c2cc3c(s2)-c2c(C)cccc2OC3)c(OC)c1 the results were D2 ag-1 0 and D2 PAM-2 -19.
Screening N#Cc1ccc(CSc2ccc(S(=O)(=O)N3CCCC3)cn2)cc1 returned D2 ag-1 -1, D2 PAM-1 -1, D2 ag-2 -5, D2 antagonist 30* and D2 PAM-2 0.
For CCCCn1c(=O)[nH]c2nc3cc(N)ccc3nc2c1=O the results were D2 ag-1 61*, D2 PAM-1 22, D2 ag-2 -3, D2 antagonist -24 and D2 PAM-2 -9.
For CN(C(=O)c1ccc2c(c1)N(Cc1ccccc1F)C(=O)c1ccccc1S2(=O)=O)C1CCCCC1 the results were D2 ag-1 -1 and D2 PAM-2 -6.
For COc1ccc(-n2nc(C(N)=O)c(O)cc2=O)cc1 the results were D2 ag-1 1, D2 PAM-1 -3, D2 ag-2 3, D2 antagonist 32* and D2 PAM-2 -5.
CC1(C)CC(=O)/C(=C(\O)CCCN2C(=O)c3ccccc3C2=O)C(=NCC(=O)O)C1 was read as D2 ag-1 1, D2 PAM-1 -3, D2 ag-2 1, D2 antagonist -9 and D2 PAM-2 15.
For Cc1cc(C)n(-c2nc(C)nc(NCc3ccccc3)n2)n1 the results were D2 ag-1 3, D2 PAM-1 -43, D2 ag-2 -4, D2 antagonist 7 and D2 PAM-2 1.
`Cc1c(CCNC(=O)C(C)(C)C)sc2nc(-c3ccc(F)cc3)nn12` gave D2 ag-1 1 and D2 PAM-2 14.
Cc1oc2cc3oc(=O)c(CCC(=O)NCCCC(=O)O)c(C)c3cc2c1C was read as D2 ag-1 0, D2 PAM-1 -12, D2 ag-2 -4, D2 antagonist 33* and D2 PAM-2 -7.
`CCC(=O)N1c2ccccc2CC1C(=O)NCc1cc(Br)ccc1OC` (centres undefined) gave D2 ag-1 -2 and D2 PAM-2 0.
Screening O=c1cc(N2CCCCC2)c(-c2ccccc2)nn1Cc1c(Cl)cccc1Cl returned D2 ag-1 0, D2 PAM-1 -10, D2 ag-2 -4, D2 antagonist 32* and D2 PAM-2 16.
CN(C)CC/C=C1\c2ccccc2COc2ccccc21 was read as D2 ag-1 1, D2 PAM-1 -34, D2 ag-2 -5, D2 antagonist 51* and D2 PAM-2 -25.
Screening CC(Cc1ccc(Cl)cc1)N1CCC(n2nccc2NC(=O)C2CCCC2)CC1 (centres undefined) returned D2 ag-1 1, D2 PAM-1 -7, D2 ag-2 -1, D2 antagonist 31* and D2 PAM-2 -14.
For COc1cc(/C=N/NC(=O)c2cccc3ccccc23)cc(OC)c1OC the results were D2 ag-1 -3, D2 PAM-1 3, D2 ag-2 -2, D2 antagonist 30* and D2 PAM-2 -11.
For CCOC(=O)c1sc2ccccc2c1S(=O)(=O)N1CCN(c2cc(C)ccc2C)CC1 the results were D2 ag-1 0 and D2 PAM-2 5.
CCc1ccc(-c2cc(C)no2)cc1S(=O)(=O)N1CCN(c2ccc(OC)cc2)CC1 was read as D2 ag-1 1, D2 PAM-1 -3, D2 ag-2 0, D2 antagonist 5 and D2 PAM-2 2.
Screening C=CCc1cc(Cl)ccc1OCCNCCCOC returned D2 ag-1 1, D2 PAM-1 -16, D2 ag-2 -1, D2 antagonist 37* and D2 PAM-2 -33.
Screening CC1(C(=O)NNC(=O)c2ccc([N+](=O)[O-])cc2)CC1(Br)Br (centres undefined) returned D2 ag-1 0, D2 PAM-1 -28, D2 ag-2 -5, D2 antagonist 37* and D2 PAM-2 4.
`CCc1ccc(NC(=O)CSc2nc3ccsc3c(=O)n2C(C)CC)cc1` (centres undefined) gave D2 ag-1 0.
Screening CN(C)CCCN1c2ccccc2Sc2ccccc21 returned D2 PAM-1 -35 and D2 ag-2 -10.
For CCc1cc(C(=O)NNC(=O)CCl)sc1C the results were D2 ag-1 -1, D2 PAM-1 -8, D2 ag-2 5, D2 antagonist 2 and D2 PAM-2 9.
For COc1cccc(C2=NS(=O)(=O)N(C)C(C(=O)Nc3ccccc3SC)=C2)c1 the results were D2 ag-1 -2 and D2 PAM-2 7.
For COc1ccc(NC(=O)c2ccc(Br)c(S(=O)(=O)N3CCOCC3)c2)cc1 the results were D2 ag-1 2, D2 PAM-1 2, D2 ag-2 -2, D2 antagonist -21 and D2 PAM-2 33*.
For COc1ccc(C(=O)NNC(=S)NC(=O)c2ccc(F)cc2)cc1Br the results were D2 PAM-1 -9 and D2 ag-2 8.
